The values that follow come from PubChem BioAssay (NCI).

The panel holds about 83,000 compounds, 20% with a hit somewhere; the sample as a whole holds those more often.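 96-well plates, one dose, 48 hours. Percent growth reported; active if below 10.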 Unmarked numbers belong to inactive results. Activity calls are given as the source filed them.

This assay deals with U251 CNS. The assay can be described thus: NCI-60 one-dose screen, 48 h (100 = growth as untreated, 0 = no growth, -100 = all killed). As to conditions: 10 µM unless noted. On the procedure:
Growth inhibition of the U251 human tumor cell line is measured as a screen for anti-cancer activity. Cells are grown in 96 well plates and exposed to the test compound for 48 hours. Compounds are tested at a single concentration, which is 10^-5 M for most compounds. The reported endpoint is percent growth (GI% or GIPRCNT), where numbers from 0 - 100% represent growth inhibition, and numbers from -100% - 0 represent cell death. For example, a value of 40 represents 60% growth inhibition. A value of 0 means no net growth occurred over the course of the experiment. A value of -40 indicates 40% of cells at the beginning of the experiment died by the end of the experiment. A value of -100 means all cells are dead at the end of the experiment.
NCI-60 Human Tumor Cell Lines Screen was performed using the standard one-dose NCI protocol, which is described in more detail at https://dtp.cancer.gov/discovery_development/nci-60/default.htm.
Compounds with GIPRCNT values below 10 were considered active. Activity score was based on GIPRCNT using the following formula: […]
Score is 0 for GIPRCNT values of 100 or above, 50 for GIPRCNT values of 0, and 100 for GIPRCNT values of -100.
For the compound `Cc1cccc(-n2c(C)nc3ccc(N4CCCNC4=O)cc3c2=O)c1`, the growth is 93.4%.
For the compound `COc1cc(N2C(=O)[C@H](c3ccccc3)C2c2ccc(SC)cc2)cc(OC)c1OC` (stereo not given in full), the growth is 7.35% (active).
Consider `Cc1nc2sc(C(=O)Nc3ccccc3)c(N)c2cc1C(=O)/C=C/c1ccccc1`, for which the growth is -71.7% (active).
As for `COc1ccc(C(c2cc(OC)c(OC)c(OC)c2)N2CCN(Cc3ccccc3)CC2)cc1` (stereo not given), the figure is 62.8%.
The result for `C/C(=N\O)C(=O)NCCCCCC(=O)Nc1ccccc1` reads 98.6%; that for `CC[C@H](Nc1nc(N)nc(C)c1C#N)c1nc2cccc(NCCCCCC(=O)NO)c2c(=O)n1-c1ccccc1`, 61.3%.
Consider `Cc1ccc(-c2nc(C#N)c(S(=O)(=O)NCCO)o2)cc1`, for which the growth was 74%.
The result for `C=C(CN1CC=CCC1)[C@@H]1CC[C@]2(CO)CC[C@]3(C)[C@H](CC[C@@H]4[C@@]5(C)CC[C@H](O)C(C)(C)[C@@H]5CC[C@]43C)[C@@H]12` reads 88.3%; that for `CCCCCSB(SCCCCC)c1ccccc1`, 99.7%.
On to `O=C(Nc1ccccc1O)c1ccccc1Nc1ccnc(C(F)(F)F)c1`, for which the growth was 102%.
Turning to `C[N+](C)(C/C=C/c1ccccc1)Cc1ccccc1`, the growth was 102%.
As for `CCCCC(=O)Nc1ncc(Cc2ccccc2Cl)s1`, the figure is 32%.
Consider `C=C1C(=O)O[C@H]2[C@H]1CC/C(COC(=O)/C=C\C(=O)NCc1ccc(Cn3c(=O)sn(-c4ccccc4)c3=O)cc1)=C\CC[C@@]1(C)O[C@@H]21`, for which the growth is 84.3%.
As for `C#CC#CC#CC#CC#CC#CC#CC#CCC1OCC(COC(=O)O[C@@H](C(=O)O[C@H]2C[C@@]3(O)[C@@H](OC(=O)c4ccccc4)[C@@H]4[C@]5(OC(C)=O)CO[C@@H]5C[C@H](O)[C@@]4(C)C(=O)[C@H](OC(C)=O)C(=C2C)C3(C)C)[C@@H](NC(=O)c2ccccc2)c2ccccc2)O1` (stereo not given in full), the figure is 17.9%; as for `CCOc1ccc(/C=N\N=C\c2ccc(OCC)cc2)cc1`, 74.4%.
Take `Clc1nccc2c(-c3csc(-c4c[nH]c5ccccc45)n3)c[nH]c12`: the growth was 20.9%.
Turning to `CO[C@H](C(=O)[C@@H](O)[C@@H](C)O)[C@@H]1Cc2cc3cc(O[C@H]4C[C@@H](O[C@H]5C[C@@H](O)[C@H](O)C(C)O5)[C@H](O)C(C)O4)c(C)c(O)c3c(O)c2C(=O)[C@H]1O[C@H]1C[C@@H](O[C@H]2C[C@@H](O[C@H]3C[C@@H](OC)[C@H](O)C(C)O3)[C@@H](O)C(C)O2)C(O)(O)C(C)O1` (stereo not given in full), the growth was 9.8% (active).
The result for `COc1ccc2c(c1)c(-c1nonc1-c1cn(C)c3ccc(OC)cc13)cn2C` reads 33.7%; that for `CN(C)c1ccc(/C=C/C(=O)c2ccc(Nc3nc(Nc4ccc(F)cc4)nc(Nc4ccc(Cl)cc4)n3)cc2)cc1`, 67.9%.
As for `Cc1ccc2[nH]c(-c3ccc(S(C)(=O)=O)cc3)c(/C=N/N=C(N)N)c2c1`, the figure is 33.4%; as for `Cc1ccc2nc(Cl)c(Cn3nnnc3SCc3ccccc3)cc2c1`, 95.8%.
In the case of `Cn1ccnc1C(=O)/C=C/c1ccc(C(=O)Nc2ccc(F)cc2)cc1`, the growth was 1.92% (active).
Regarding `CC/C=C1/C(=O)C=C[C@@H]1C/C=C\CCCC(=O)OC`, the growth was 47.8%.
As to `Nc1c(C(=O)O)cc(Cl)cc1[N+](=O)[O-]`, the growth is 104%.
For the compound `O=C(O)c1cccc(N/C=C/C(=O)c2cc3cc(Br)ccc3oc2=O)c1`, the growth was 96.9%.
As to `CN1CCN(C(=O)c2cc(-c3ccc4ncnc(N5CCc6cc(F)c(Cl)cc65)c4c3)cnc2N)CC1`, the growth was 15.4%.
Turning to `Cc1cccc(N2CCN(C(=S)c3ccc4c(c3)OCO4)CC2)c1`, the growth is 20.7%.
On to `COc1ccc(C(C)=O)cc1S(N)(=O)=O`, for which the growth was 98.6%.
As for `Cc1cc(F)ccc1S(=O)(=O)Nc1cc(-c2c(O)ccc3ccccc23)c(O)c2ccccc12`, the figure is 18.6%; as for `CCCC(O)Cn1ncc(C(=O)OCC)c1NC(=O)NCc1cccc(F)c1` (stereo not given), 101%.
As to `C[Se]C(=O)CC1=C2C=C(F)C=CC2/C(=C\c2ccc(S(C)=O)cc2)C1C` (stereo not given), the growth is -36.3% (active).
The result for `COc1cc2c(c(OC)c1OC)C(=O)N[C@@H]1[C@@H](O)[C@@H](O)[C@H](O)C[C@@H]21` reads 98.9%; that for `CCCCN1C(=O)/C(=c2\sc3n(c2=O)NC2C(N=3)N(CC)C(=O)N2CC)c2ccccc21` (stereo not given), 33.8%; that for `C=CCN=C(N)SCCCCCCSC(N)=NCC=C`, 87.4%.
The result for `NS(=O)(=O)c1ccc(N/C=C/C(=O)c2cc3ccccc3oc2=O)cc1` reads 97.2%; that for `COc1cc2cc(Oc3ccc(NC(=O)Nc4ccccc4)cc3)c(C)nc2cc1OCCN1CCCCC1`, 21.5%.
With `N#Cc1c(-c2ccccc2)cc(-c2ccccc2)n(CCCC(=O)NO)c1=O`, the growth is 26.8%.
`COc1ccc2c(O)c(/C=C3\N=Nc4ccccc43)oc2c1C[C@H]1CCNC[C@H]1F`: the growth was 65.4%.
As for `C#CC#CC#CC#CC#CC#CC#CC#CC[C@H]1OC[C@H](COC(=O)O[C@@H](C(=O)O[C@H]2C[C@@]3(O)[C@@H](OC(=O)c4ccccc4)[C@@H]4[C@]5(OC(C)=O)CO[C@@H]5C[C@H](O)[C@@]4(C)C(=O)[C@H](OC(C)=O)C(=C2C)C3(C)C)[C@@H](NC(=O)c2ccccc2)c2ccccc2)O1`, the figure is 37.8%.
The result for `CCOc1ccc(NC(=O)c2cc(OC)c(OC)c(OC)c2)cc1` reads 30.1%.
